From PubChem BioAssay AID652071 (NMMLSC, 2013)
The source made the active and inactive calls. No rule for the calls is given here.

assay: V-ATPase proton transport modulators in yeast, dose response, S. cerevisiae, pHLuorin, powder set 4 (AID 652071); conditions: S. cerevisiae pHLuorin cytosolic pH fluorescence; series mostly up to 100 µM

outcome, inactive:
CC(=O)N1CCN(c2ccccc2NC(=O)c2ccc(Br)o2)CC1
COCc1ccc(C(=O)Nc2ccccc2N2CCN(C)CC2)o1
O=C(Nc1ccccc1N1CCOCC1)c1occc1-c1ccccc1
Cc1ccc(C(=O)Nc2ccccc2N2CCN(C)CC2)o1
CS(=O)(=O)c1cccc(C(=O)Nc2ccccc2N2CCOCC2)c1
CN(C)Cc1cccc(C(=O)Nc2ccccc2N2CCCCC2)c1
CN1CCN(c2ccccc2NC(=O)c2ccc(Cl)o2)CC1
COCc1cccc(C(=O)Nc2ccccc2N2CCN(C(C)=O)CC2)c1
CC(=O)N1CCN(c2ccccc2NC(=O)c2cccc(CS(C)(=O)=O)c2)CC1
CN1CCN(c2ccccc2NC(=O)c2cc(C#N)ccn2)CC1
CC(=O)N1CCN(c2ccccc2NC(=O)c2cccc(CN(C)C)c2)CC1
CC(=O)N1CCN(c2ccccc2NC(=O)c2cc(C(F)(F)F)ccn2)CC1
Cc1ccnc(C(=O)Nc2ccccc2N2CCN(C)CC2)c1
CC(=O)N1CCN(c2ccccc2NC(=O)c2cccc(Br)n2)CC1
CC(=O)N1CCN(c2ccccc2NC(=O)c2occc2-c2ccccc2)CC1
CC(=O)N1CCN(c2ccccc2NC(=O)c2ccc(C(F)(F)F)o2)CC1
CC(=O)N1CCN(c2ccccc2NC(=O)c2ccc(C)o2)CC1
O=C(Nc1ccccc1N1CCOCC1)c1ccc(Cl)o1
CS(=O)(=O)Cc1cccc(C(=O)Nc2ccccc2N2CCCCC2)c1
CN1CCN(c2ccccc2NC(=O)c2cccc(C#N)c2)CC1
CC(=O)N1CCN(c2ccccc2NC(=O)c2ccc(-c3ccccc3)o2)CC1
O=C(Nc1ccccc1N1CCCCC1)c1ccc(Cl)o1
CN1CCN(c2ccccc2NC(=O)c2ccc(C(N)=O)o2)CC1
O=C(Nc1ccccc1N1CCCCC1)c1ccc(-c2ccccc2)o1
CC(=O)N1CCN(c2ccccc2NC(=O)c2cccc(S(C)(=O)=O)c2)CC1
CC(=O)N1CCN(c2ccccc2NC(=O)c2cncc(N)n2)CC1
CN1CCN(c2ccccc2NC(=O)c2cccc(C(N)=O)c2)CC1
CC(=O)N1CCN(c2ccccc2NC(=O)c2cccc(Cl)n2)CC1
O=C(c1occc1-c1ccccc1)N1CCN(c2nc3ccc(F)cc3s2)CC1
CN1CCN(c2ccccc2NC(=O)c2occc2-c2ccccc2)CC1
CN1CCN(c2ccccc2NC(=O)c2cccc(Br)n2)CC1
O=C(c1ccc(Cl)o1)N1CCN(c2nc3ccc(F)cc3s2)CC1
CC(=O)N1CCN(c2ccccc2NC(=O)c2cccc(C(=O)N(C)C)c2)CC1
COCc1cccc(C(=O)Nc2ccccc2N2CCCCC2)c1
